# About 220 (1%) of roughly 22,000 compounds were called active. This is one part of a sample in which actives are shown more often than they occur. A number with no mark means an inactive call. No stated cut-off is given here; in the data, active means inhibition above about 35%; inactive means the rest.
# Molecular target: Mitogen-activated protein kinase kinase kinase 5 (Homo sapiens) (UniProt Q99683)
# Assay: blockers of MAP3K5 kinase activity – biochemical, AlphaScreen, primary screen (AID 1159602);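 further: 0% = median of compound wells and 100% = no enzyme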
# Settings: AlphaScreen MKK6 phosphorylation by ASK1, luminescence; at 7.44 µM; active compounds read high
# Chain of Mitogen-activated protein kinase kinase kinase 5 (Homo sapiens) (Q99683 whole entry, looked up): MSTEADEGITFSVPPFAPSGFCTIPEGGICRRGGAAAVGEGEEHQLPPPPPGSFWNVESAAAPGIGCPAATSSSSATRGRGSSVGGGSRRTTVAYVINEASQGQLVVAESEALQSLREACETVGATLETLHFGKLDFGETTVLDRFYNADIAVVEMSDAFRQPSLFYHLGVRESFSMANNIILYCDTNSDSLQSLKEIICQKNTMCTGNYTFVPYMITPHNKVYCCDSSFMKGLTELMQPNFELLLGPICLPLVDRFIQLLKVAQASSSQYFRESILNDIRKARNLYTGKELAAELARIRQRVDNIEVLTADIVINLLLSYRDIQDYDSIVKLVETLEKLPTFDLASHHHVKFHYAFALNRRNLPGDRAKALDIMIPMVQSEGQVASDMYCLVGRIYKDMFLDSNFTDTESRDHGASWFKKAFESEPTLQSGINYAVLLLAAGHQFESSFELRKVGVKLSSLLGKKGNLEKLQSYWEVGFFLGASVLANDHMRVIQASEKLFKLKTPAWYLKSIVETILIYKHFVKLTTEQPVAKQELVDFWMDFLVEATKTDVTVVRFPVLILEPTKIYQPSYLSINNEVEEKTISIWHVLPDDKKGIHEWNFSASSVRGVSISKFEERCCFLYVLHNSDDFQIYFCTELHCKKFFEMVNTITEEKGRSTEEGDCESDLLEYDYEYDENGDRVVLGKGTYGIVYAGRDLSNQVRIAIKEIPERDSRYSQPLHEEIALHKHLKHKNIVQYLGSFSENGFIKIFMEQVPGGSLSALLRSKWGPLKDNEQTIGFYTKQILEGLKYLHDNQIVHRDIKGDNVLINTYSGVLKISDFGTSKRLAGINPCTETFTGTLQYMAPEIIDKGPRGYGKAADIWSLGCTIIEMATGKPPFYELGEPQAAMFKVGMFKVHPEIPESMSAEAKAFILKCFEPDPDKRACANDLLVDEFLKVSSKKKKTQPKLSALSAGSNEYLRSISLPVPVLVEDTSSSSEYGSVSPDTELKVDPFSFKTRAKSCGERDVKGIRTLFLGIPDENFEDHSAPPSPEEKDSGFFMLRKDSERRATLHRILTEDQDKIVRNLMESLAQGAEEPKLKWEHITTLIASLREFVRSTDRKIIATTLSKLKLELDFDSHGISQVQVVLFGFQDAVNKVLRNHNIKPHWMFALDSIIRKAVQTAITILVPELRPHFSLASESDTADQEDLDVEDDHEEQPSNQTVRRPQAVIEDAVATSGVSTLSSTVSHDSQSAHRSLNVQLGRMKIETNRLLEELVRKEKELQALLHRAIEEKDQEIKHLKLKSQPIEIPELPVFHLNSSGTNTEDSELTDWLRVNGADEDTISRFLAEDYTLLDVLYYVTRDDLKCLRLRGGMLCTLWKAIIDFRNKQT
row,Structure (SMILES),inhibition
1,CCNc1nc(NCCOc2ccccc2)c2ncn(Cc3ccc(C(F)(F)F)cc3)c2n1,-5.64%
2,c1nc(NC2CC2)c2[nH]c(N3CCN(Cc4ccc5c(c4)OCO5)CC3)nc2n1,-10.7%
3,CCCNc1nc(N2CCCC(C(=O)N(CC)CC)C2)nc2c1ncn2Cc1ccc(C(F)(F)F)cc1 (configuration not stated),15.8%
4,COc1cc(Nc2cc(C(=O)NCc3ccccc3)ccn2)cc(OC)c1OC,2.85%
5,CC(C)n1cnc2c(NCc3cccc(C(F)(F)F)c3)nc(Nc3ccc(OC(F)(F)F)cc3)nc21,-3.35%
6,COC(=O)c1cccc(-n2ncc3cc(Nc4ccccc4)ccc32)c1,-20.5%
7,c1cn(-c2ccc(Nc3nc4ncnc(NC5CC5)c4[nH]3)cc2)cn1,18.6%
8,O=C(NC1CCN(Cc2ccccc2)CC1)c1cc(N2CCCC2CO)nc2ccccc12 (configuration not stated),-11.9%
9,Oc1ccc(CCNc2nc(Nc3ccccn3)nc3nc[nH]c23)cc1,-9.99%
10,Cc1ncn(-c2ccc(Nc3nccc(N4CCc5[nH]ncc5C4)n3)cc2)n1,-13.8%
11,c1cnc(Nc2nc(NCc3cccnc3)c3ncn(C4CCCCC4)c3n2)nc1,5.63%
12,COc1cc(NC(=O)c2ccnc(N3CCC(N4CCOCC4)CC3)c2)cc(OC)c1OC,1.9%
13,O=C(NC1CC1)c1ccc(-c2ncc(C(=O)Nc3ccc(N4CCOCC4)cc3)s2)cc1,1.95%
14,c1ccc(CNc2nc(N3CCN(c4ccccn4)CC3)nc3c2ncn3-c2ccsc2)cc1,19.3%
15,COc1ccc(CCNc2cc(C)nc(Nc3cccc(N(C)C)c3)n2)cc1,70.9% (active)
16,Nc1cccc(-c2ccc(C(=O)NCc3nc4ccccc4[nH]3)s2)c1,7.11%
17,O=C(NCc1nc2ccncc2[nH]1)c1c(F)cccc1F,-12.1%
18,Cc1cc(Nc2ccccc2)nc(NCc2cccnc2)n1,-4.25%
19,c1nc(NC2CC2)c2[nH]c(N3CCC(N4CCOCC4)CC3)nc2n1,-10.6%
20,Nc1nc(NCc2cccc(C(F)(F)F)c2)cc(NCc2ccc3c(c2)OCO3)n1,-4.13%
21,COc1cc(Nc2nc(C)cc(N)n2)cc(OC)c1OC,-5.08%
22,O=C(Nc1ccc(Oc2ccccc2)cc1)c1cncc(-c2ccc(C(=O)NC3CC3)cc2)c1,9.5%

# Reference: PubChem BioAssay AID1159602 (The Scripps Research Institute Molecular Screening Center, 2016)
